PubChem BioAssay (NCATS)
“And” between values parts separate entries of the source, which are not always exact repeats. Identical values can stand only once. The source made the active and inactive calls.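 The calls were made as follows: active = compounds whose dose series gives a full or clear partial fitted curve of increased nuclear translocation; inconclusive = weak partial curve or effect only at the top dose; inactive = no dose-dependent translocation response.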

The compounds below were run against Glucocorticoid receptor (Homo sapiens) (UniProt P04150) (assay: GR-GFP Redistribution (AID 450)). Settings: U2OS GR-GFP nuclear translocation, laser cytometry, 2 h.
Source text: NIH Molecular Libraries Screening Centers Network [MLSCN]
NIH Chemical Genomics Center [NCGC]
The glucocorticoid receptor (GR) Redistribution assay (BioImage) enables the visualization of GR cytoplasmic to nuclear translocation by the use of a GR-GFP fusion. GR is normally cytosolic, however ligands such as dexamethasone, cause nuclear translocation where the protein binds to response elements and interacts with various co-factors to modulate transcription. Because both functional agonists and antagonists can induce nuclear translocation, this assay can detect ligands regardless of their effects on gene expression. GR-GFP expressing U20S cells were used here. Dexamethasone was the positive control for translocation and data normalization. Detection of nuclear translocation was performed in 1536-well plates using the Acumen laser scanning plate cytometer (TTP LabTech). Validation of this assay and a detailed protocol have been described.
NCGC Assay Protocol Summary:
GR-GFP U2OS cells were maintained in DMEM with Glutamax and high glucose, 1% v/v penicillin-streptomycin, and 0.5 mg/mL Geneticin. For cell culture, 10% […] fetal bovine serum (FBS) was used (Invitrogen #26140-079). For cell plating 10% dextran, charcoal-stripped FBS (Hyclone SH30068.03) was used. U2OS cells were trypsin treated, suspended in medium, and passed through a 40 um basket filter. The cells were seeded at 600 cells/5 uL/well into clear-bottom black sided 1536-well plates and incubated for approximately 20 hrs, 37degC, 5%, CO2 in a tissue culture incubator. Twenty-three nL of compound was delivered by pin tool and the plates were incubated as above for 2 hrs. The compounds were tested as a 7-point titration ranging from 46 uM to 0.6 nM. The cells were fixed using the Kalypsys Washer/Dispenser station. The fixing protocol involved aspiration of the cell media, addition of 6 uL/well of PBS, aspiration of PBS, addition of 5uL/well of 100% methanol, aspiration of methanol, and addition of 3 uL/well PBS with 1.5 uM propidium iodide (PI). The plates were read by the Acumen Explorer using a 1 x 8 um scan of the whole well area. PI fluorescence triggered the collection of PI and GFP signals. A nuclei population was defined by a 10 to 100 um width and depth filter that eliminated small and large fluorescent particles. Two subpopulations of nuclei were then defined by peak intensity of GFP fluorescence to obtain translocated and untranslocated objects. The number of translocated objects was used for data normalization.
Keywords: NIH Roadmap, MLSCN, MLI, MLSMR, sOGT, qHTS, NCGC
Potency is read from the fitted curve at half-maximal effect.

Sequence of Glucocorticoid receptor (Homo sapiens) (P04150 whole entry, looked up): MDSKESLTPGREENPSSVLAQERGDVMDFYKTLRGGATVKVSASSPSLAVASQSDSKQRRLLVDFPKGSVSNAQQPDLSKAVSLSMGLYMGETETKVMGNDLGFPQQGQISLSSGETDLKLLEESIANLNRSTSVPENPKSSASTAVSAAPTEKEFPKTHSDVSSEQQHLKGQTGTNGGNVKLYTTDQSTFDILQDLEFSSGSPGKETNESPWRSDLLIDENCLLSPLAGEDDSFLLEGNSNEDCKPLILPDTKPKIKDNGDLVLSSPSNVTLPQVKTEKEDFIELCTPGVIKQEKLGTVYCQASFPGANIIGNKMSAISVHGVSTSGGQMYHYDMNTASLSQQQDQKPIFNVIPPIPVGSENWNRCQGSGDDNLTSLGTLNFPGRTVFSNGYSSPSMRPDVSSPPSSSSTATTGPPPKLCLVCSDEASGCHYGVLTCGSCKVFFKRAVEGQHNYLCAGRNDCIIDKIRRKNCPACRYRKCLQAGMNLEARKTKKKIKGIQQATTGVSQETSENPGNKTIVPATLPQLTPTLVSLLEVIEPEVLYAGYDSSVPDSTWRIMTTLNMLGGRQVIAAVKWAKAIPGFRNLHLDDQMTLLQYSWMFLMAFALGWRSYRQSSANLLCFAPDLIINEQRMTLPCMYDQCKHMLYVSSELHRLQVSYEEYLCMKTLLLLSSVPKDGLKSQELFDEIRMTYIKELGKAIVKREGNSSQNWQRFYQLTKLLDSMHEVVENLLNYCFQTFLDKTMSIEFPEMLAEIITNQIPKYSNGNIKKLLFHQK

| Structure (SMILES) | Potency |
| --- | --- |
| Cc1cnc(CNc2ncnc3ccc(-c4c(C)noc4C)cc23)cn1 | > 46 µM (inactive) |
| CN(C)c1ncnc2ccc(-c3ccoc3)cc12 | > 46 µM (inactive) |
| CN(C)c1ncc2nc(-c3ccccc3)c(=O)n(Cc3ccc(F)cc3)c2n1 | > 9.22 µM (inactive) |
| N#CCCn1c(=O)cnc2cnc(N3CCOCC3)nc21 | > 9.22 µM (inactive) |
| c1cncc(CNc2ncnc3ccc(-c4cccnc4)cc23)c1 | > 46 µM (inactive) |
| COc1ccc(-n2c(C)c(C(C)=O)c3cc(O)ccc32)cc1 | > 20.6 µM (inactive) |
| CN(C)C(=O)c1ccc(-c2ccc3ncnc(N(C)C)c3c2)cc1 | > 46 µM (inactive) |
| COCCn1c(=O)cnc2cnc(Oc3ccccc3)nc21 | > 9.22 µM (inactive) |
| COc1ccc(-n2c(=O)c(-c3cccs3)nc3cnc(N(C)C)nc32)cc1 | > 9.22 µM (inactive) |
| COc1cccc(-c2nc(NCc3ccccc3)c3ccccc3n2)c1 | > 46 µM (inactive) |
| CN1CCN(c2ncnc3ccc(-c4ccc5c(c4)OCO5)cc23)CC1 | > 46 µM (inactive) |
| COc1ccc(-n2c(=O)c(-c3cccs3)nc3cncnc32)cc1 | > 9.22 µM (inactive) |
| COc1ccc(-n2c(=O)cnc3cnc(OC)nc32)cc1 | > 9.22 µM (inactive) |
| CN(C)c1ncc2nc(-c3ccc(F)cc3)c(=O)n(Cc3ccc(F)cc3)c2n1 | > 9.22 µM (inactive) |
| CN1CCN(c2ncc3ncc(=O)n(C4CC4)c3n2)CC1 | > 9.22 µM (inactive) |
| COCCn1c(=O)c(CCc2ccccc2)nc2cnc(OC)nc21 | > 9.22 µM (inactive) |
| Cc1nc2cncnc2n(C2CC2)c1=O | > 9.22 µM (inactive) |
| COc1ccc(-n2c(=O)c(-c3cccc(C#N)c3)nc3cnc(N4CCNCC4)nc32)cc1 | > 9.22 µM (inactive) |
| CN1CCN(c2ncc3ncc(=O)n(C[C@H]4CCCO4)c3n2)CC1 | > 9.22 µM (inactive) |
| c1ncc(-c2ccoc2)c(NC2CC2)n1 | > 46 µM (inactive) |

| Structure (SMILES) | Potency |
| --- | --- |
| NCCC(=O)NCCc1cnc[nH]1 | > 46 µM (inactive) and > 20.6 µM (inactive) |
| CNc1ccnc(-c2ccccc2C(F)(F)F)n1 | > 46 µM (inactive) |
| Cn1c(=O)c(-c2cccs2)nc2cncnc21 | > 9.22 µM (inactive) |
| COCCn1c(=O)c(-c2ccccc2)nc2cnc(OCc3ccccc3)nc21 | > 9.22 µM (inactive) |
| COc1ccc2c(c1)c(CC(=O)O)c(C)n2Cc1ccc(F)cc1 | > 46 µM (inactive) |
| C[C@@]12C(=O)OC(=O)[C@]1(C)[C@H]1CC[C@@H]2O1 | 2.63 µM (active) |
| Cn1cc(-c2nc3cnc(N4CCOCC4)nc3n(C3CC3)c2=O)c2ccccc21 | > 9.22 µM (inactive) |
| Cc1noc(C)c1-c1ccc2ncnc(NCc3cccnc3)c2c1 | > 46 µM (inactive) |
| COc1ncc2nc(-c3cccs3)c(=O)n(-c3ccccc3)c2n1 | > 9.22 µM (inactive) |
| COc1ccc(-c2nc3cnc(N4CCNCC4)nc3n(Cc3cccs3)c2=O)cc1 | > 46 µM (inactive) |
| CCNc1ncc2nc(-c3ccccc3)c(=O)n(Cc3cccs3)c2n1 | > 9.22 µM (inactive) |
| O=c1c(-c2cc(F)cc(F)c2)nc2cnc(N3CCNCC3)nc2n1Cc1cccs1 | > 9.22 µM (inactive) |
| N#CCCn1c(=O)c(-c2cccs2)nc2cnc(OCc3ccccc3)nc21 | > 9.22 µM (inactive) |
| COc1ccc(-c2nc3cnc(Oc4cccc(Cl)c4)nc3n(C3CC3)c2=O)cc1 | > 9.22 µM (inactive) |
| CNc1nc(-c2ccccc2CN(C)C)nc2ccccc12 | > 46 µM (inactive) |
| N#Cc1cccc(-c2nc3cnc(N4CCOCC4)nc3n(C[C@H]3CCCO3)c2=O)c1 | > 9.22 µM (inactive) |
| CN(C)c1ncc2nc(-c3ccc(F)cc3)c(=O)n(C[C@H]3CCCO3)c2n1 | > 9.22 µM (inactive) |
| COc1cccc(-c2cncnc2-n2ccnc2)c1 | > 46 µM (inactive) |
| COc1ccc(Oc2ncc3nc(-c4cc(F)cc(F)c4)c(=O)n(CCC#N)c3n2)cc1 | > 9.22 µM (inactive) |
| Cc1nc2cnc(N(C)C)nc2n(C[C@H]2CCCO2)c1=O | > 9.22 µM (inactive) |
